MITF inh = human MITF inhibition, primary screen; O75030; AlphaScreen MITF homodimerization, bead proximity signal; inhibition, % at 2.6 µM; 0.91% of 650,000 active; AID 1259374; in the data active means inhibition above about 50%;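 further: 0% = vehicle wells with protein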
GPR151 activ = human GPR151 activation. 1% of 650,000 active. activation, % at 11.2 µM. Q8TDV0. AID 1508602. PathHunter beta-arrestin GPR151 cells, luminescence; in the data active means activation above about 4.9%;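 further: 0% = median of compound wells and 100% = cells with positive control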
Target sequence (Q8TDV0 whole entry, looked up): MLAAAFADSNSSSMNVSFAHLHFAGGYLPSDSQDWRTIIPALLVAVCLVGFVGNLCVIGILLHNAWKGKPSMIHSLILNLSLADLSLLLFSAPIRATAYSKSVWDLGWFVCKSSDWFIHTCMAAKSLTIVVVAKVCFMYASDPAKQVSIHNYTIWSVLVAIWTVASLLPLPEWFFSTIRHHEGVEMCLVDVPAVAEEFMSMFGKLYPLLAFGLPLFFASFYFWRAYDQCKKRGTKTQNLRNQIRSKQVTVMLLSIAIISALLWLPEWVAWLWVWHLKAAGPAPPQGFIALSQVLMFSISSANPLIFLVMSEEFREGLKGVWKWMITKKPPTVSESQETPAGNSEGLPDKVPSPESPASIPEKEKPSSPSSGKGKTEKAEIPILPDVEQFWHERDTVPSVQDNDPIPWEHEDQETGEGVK
TEAD-YAP inh = TEAD-YAP interaction inhibition; HEK-TIYL cells, TEAD-Gal4/YAP UAS-luciferase luminescence; inhibition, % at 9.12 µM; 1.4% of 640,000 active; AID 1259422; in the data active means inhibition above about 32%;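 further: 0% = median of test compound wells and 100% = reference inhibitor wells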
FBW7 activator = activators of human E3 ligase FBW7; normalized activity (activation), % at 26.1 µM; AlphaScreen FBW7–phospho-cyclin E peptide binding, activator screen; 0.13% of 650,000 active; Q969H0; in the data active means normalized activity above about 1.9%;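 further: purified mutant Fbw7 with reduced substrate affinity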
The depositor's hits bear a star. The list is not random: actives were taken first. Their share in the collection is about 3.5%.

SMILES	MITF inh	GPR151 activ	TEAD-YAP inh	FBW7 activator
CCOC(=O)c1sc2nc(CC(=O)OC)nc(NCCCN3CCOCC3)c2c1C	12.0	0.0	9.0	0.2
COc1cccc(Nc2nc(-c3ccc(OC)c(F)c3)cs2)c1	8.5	-0.2	19.1	0.0
CC(=O)Nc1ccc(NC(=O)CCn2c(=S)oc3ccccc32)cc1	7.5	0.4	-2.4	1.0
O=C(CNC(=O)c1ccco1)N/N=C/c1ccc(Cl)cc1	3.8	-0.8	2.2	0.2
COc1cc(CC(=O)N2CCC3(CC2)OCc2cc(Cl)ccc2O3)cc(OC)c1OC	-17.4	1.5	59.2*	-0.4
Cc1nnc(SC(=O)N2c3ccccc3Sc3ccccc32)s1	7.2	0.2	60.6*	-0.3
O=C(c1ccco1)N1CCN(C(=O)c2ccco2)CC1	-2.0	-0.1	-4.3	0.0
Cc1ccc(C(=O)Nc2cc(C)c(C)cc2O)cc1	0.4	-3.5	0.2	-0.1
CC(=O)Nc1cccc(Nc2nc3ccccc3n3nnnc23)c1	9.4	-0.5	-13.6	0.0
Cc1ccccc1N1C(=O)NC(=O)/C(=C\c2ccc(O)c(O)c2)C1=O	44.9	-0.1	-4.5	-0.2
O=C(Nc1ccc(Br)cc1)c1cccc(S(=O)(=O)NCc2ccccc2)c1	-1.1	2.5	40.6*	-0.1
CSc1nc(Nc2ccnc(Nc3ccc(N4CCOCC4)cc3)c2)c(C(N)=O)s1	8.5	-0.1	41.4*	-0.6
O=C(COc1cccc(Cl)c1)N/N=C/C=N/NC(=O)COc1cccc(Cl)c1	10.8	-0.8	10.1	0.3
O=C(Cn1c2ccccc2c(=O)c2cc([N+](=O)[O-])ccc21)Nc1ccc(Cl)c(Cl)c1	1.6	0.6	6.7	0.0
O=C(Nc1ccc(S(=O)(=O)NCCc2ccccc2)cc1)c1ccccc1F	-5.9	0.6	2.2	0.1
CC1=C(C(=O)Nc2cccc(Cl)c2)C(c2ccccc2Cl)NC(=O)N1 (stereo not drawn)	11.1	0.7	-13.5	0.3
CSc1nccc(-c2cc(F)cc3c2OC(CNC(=O)Cn2ccc(C)n2)C3)n1 (stereo not drawn)	7.6	0.0	8.1	0.0
Cc1ccccc1NC(=O)CN1CCN(Cc2ccccc2)CC1	12.4	-0.5	-1.9	0.4
COc1ccc(CNC(=O)c2cc3c(C)nc4ccccc4c3o2)c(OC)c1	-8.9	0.2	34.2*	-0.1
O=C(Nc1ccc2ncccc2c1)c1ccco1	-7.6	-0.6	-52.6	-0.1
O=C(Nc1cccc2ccccc12)c1cc([N+](=O)[O-])ccc1Cl	13.7	1.5	59.9*	0.0
O=C1CCCN1CCCNc1nc2ncnc(Nc3ccc(N4CCOCC4)cc3)c2[nH]1	17.1	-2.3	37.7*	-0.1
O=C(CNCCc1ccccc1)Nc1ccccc1N1CCCCCC1	24.5	3.2	-8.5	-0.2
Cc1ncn(-c2ccc(Nc3ncc4cccc(-c5ccccc5F)c4n3)cc2)n1	27.5	-2.4	-14.2	0.6
C(=N/Nc1nnc2c(n1)[nH]c1ccccc12)/c1c[nH]c2ccccc12	0.9	-0.5	-2.4	0.9
SMILES	MITF inh	GPR151 activ	TEAD-YAP inh	FBW7 activator
O=C(/C=C/c1ccccc1)NC(NC(=O)/C=C/c1ccccc1)c1ccc(OCc2ccc3ccccc3c2)cc1	-2.8	2.9	2.1	-0.1
CC(C(=O)c1ccc(-c2ccccc2)cc1)[n+]1cccc2ccccc21 (stereo not drawn)	2.5	-0.1	23.4	0.0
Cc1ccc(SCCNC(=O)CCl)cc1	-0.5	-0.2	42.8*	0.0
CC(C)n1c(CN(C)Cc2ccccc2)nc2c1c(=O)n(C)c(=O)n2C	6.8	2.1	49.6*	-0.1
COC(=O)c1ccccc1NC(=O)Nc1ccc(C(=O)N2CCOCC2)cc1	-9.5	-0.3	2.6	-0.1
O=C(Nc1cccnc1)C(=O)Nc1ccc2c(c1)OCCO2	21.9	-6.1	58.9*	0.0
CNC(=O)c1ccccc1Nc1cc(Nc2ccc(N3CCOCC3)cc2)ncc1C(N)=O	8.5	0.0	22.2	0.0
COc1ccc(C(=O)COc2cccc3c(=O)n(C)ccc23)cc1	-2.6	3.2	48.4*	0.2
O=C(CCl)N(Cc1cccs1)c1ccc2c(c1)OCCO2	3.3	-1.1	37.2*	0.4
C=C1C(=O)OC23C1CCC(C)C2CCC1(C)OC13 (stereo not drawn)	-6.0	1.2	61.4*	0.3
CCOC(=O)c1[nH]c(C)c(C(=O)c2cc(F)ccc2F)c1C	3.8	0.7	44.5*	-0.1
C/C(=N\Nc1ncc(Cl)cc1Cl)c1ccccn1	19.4	-0.6	81.7*	-0.1
Cc1cccc(-n2ncc3c(Nc4cc(C)ccc4C)ncnc32)c1	-5.2	-1.6	44.7*	0.1
O=C(OC(c1ccccc1)c1nccc2ccccc12)c1ccc(F)cc1 (stereo not drawn)	-18.0	0.7	52.2*	0.9
COc1ccc(C)cc1NS(=O)(=O)c1cccc(C(=O)O)c1	19.0	-0.3	-2.0	1.9*
Cc1cccc(NC(=O)CSc2nc3c(c(=O)n2C)SCC3)c1C	3.1	-0.7	37.1*	0.0
Cc1ccc(C)c(NC(=O)CSc2nc(=O)n(Cc3cccnc3)c3c2CCC3)c1	11.6	1.2	0.2	-0.2
OC1(c2ccc(OC(F)F)cc2)CSC(=Nc2cccnc2)N1C1CC1 (stereo not drawn)	19.9	0.4	42.1*	-0.1
Clc1cccc(-c2nnc3ccc4ccccc4n23)c1Cl	13.0	-0.4	-7.5	0.1
O=C(O)C1Nc2ccc(OC(F)(F)F)cc2C2C=CCC12 (stereo not drawn)	74.8*	0.5	0.7	-0.1
O=[N+]([O-])c1cc(S(=O)(=O)N2CCOCC2)ccc1Sc1nc2ccccc2s1	12.2	2.3	-0.1	-0.3
CC(C)C(C)NC(=O)COC(=O)[C@H](C)NC(=O)c1ccccc1Cl (stereo partly drawn)	-4.5	0.6	10.3	0.0
N/C(=N\OC(=O)c1ccc(F)cc1)c1ccccn1	5.0	-8.1	55.7*	-0.1
CC(C)N1CCC2(CCC(CNC(=O)CCc3c[nH]c4ccccc34)O2)CC1 (stereo not drawn)	8.3	0.8	9.9	-0.1
COc1ccc(-c2noc(CN(C(=O)c3ccc(OC)c([N+](=O)[O-])c3)C(C)C)n2)cc1	-0.9	-0.3	5.5	0.1
SMILES	MITF inh	GPR151 activ	TEAD-YAP inh	FBW7 activator
Cc1ccc(CC(=O)N2CC(=O)Nc3ccccc32)cc1	6.4	3.6	45.1*	0.0
CCOc1ccc(Nc2nc(-c3c(C)nc4sccn34)cs2)cc1	10.1	-0.8	60.9*	0.0
COC(=O)/C=C\c1nn(-c2ccccc2)nc1C#N	4.9	-0.2	60.0*	-0.3
CCC(=O)Nc1ccc2oc(-c3cccc(I)c3)nc2c1	6.3	-3.2	-18.3	-0.1
COc1cccc(CN2CCSCC2)c1OC	32.4	0.2	-5.6	-0.2
CC(=O)Nc1ccc(Nc2nc(Nc3ccc4ncccc4c3)nc3c2ncn3C(C)C)cc1	2.9	-1.1	35.6*	-0.1
Nc1ccc(-c2nc3cccnc3s2)cc1	-8.9	-8.0	33.6*	0.0
CCn1c(C)nc2cc(-c3nc4n(n3)Cc3ccccc3-4)ccc21	-12.0	-12.4	102.7*	-0.2
